Inconclusive results are not listed. Activity calls are given as the source filed them. Calls follow the shape of the dose curve; as a rule, active = well fitted cell-killing curve with a large enough effect; inconclusive = small, poorly fitted or top-dose-only effect, or effect the other way; inactive = no such curve, though single readings can be large or run the other way.
assay: Quantitative High-Throughput drug screen in 47 multiple myeloma cell lines against the NCATS MIPE library collection: VP6_DJ cell viability assay (AID 1919867); settings: ATP luminescence, 48 h; series mostly up to 45.8 µM; also: nearly all actives have a fitted effect of over 40% in size
Excerpt: PI: Beverly A. Mock Ph.D.
Laboratory of Cancer Biology and Genetics,
Center for Cancer Research, National Cancer Institute,
National Institute of Health, Bethesda, Maryland
Drug resistance and disease progression are common in multiple myeloma (MM) patients, underscoring the need for new therapeutic combinations. […] We hypothesized that effective combinations would reduce MYC expression and enhance p16 activity. […] These preclinical data identify potentially useful drug combinations for evaluation in drug-resistant MM and reveal potential mechanisms of combined drug sensitivity.
Described herein is the primary MIPE qHTS used to cherrypick compounds. Validated compounds were then further tested for potential synergistic activiy.
[1] Peat TJ, Gaikwad SM, Dubois W, Gyabaah-Kessie N, Zhang S, Gorjifard S, Phyo Z, Andres M, Hughitt VK, Simpson RM, Miller MA, Girvin AT, Taylor A, Williams D, D'Antonio N, Zhang Y, Rajagopalan A, Flietner E, Wilson K, Zhang X, Shinn P, Klumpp-Thomas C, McKnight C, Itkin Z, Chen L, Kazandijian D, Zhang J, Michalowski AM, Simmons JK, Keats J, Thomas CJ, Mock BA. Drug combinations identified by high-throughput screening promote cell cycle transition and upregulate Smad pathways in myeloma. Cancer Lett. 2023 Aug 1;568:216284. doi: 10.1016/j.canlet.2023.216284. Epub 2023 Jun 24. PMID: 37356470; PMCID: PMC10408729.
SEQUENCE No. (e.g., 1, 2, 3, etc.); […] (e.g., Cells, Incubation, Reagent, etc.); VALUE and DESCRIPTION.
1; Cells; 5 uL; white, solid bottom 1536-well Greiner assay plate.
2; Compounds; 23 nL; Kalypsis pin tool (Wako USA) equipped with a 1536-well pin head to transfer to the assay plates.
3; Incubation; 48 hours; 37C incubation.
4; Reagent;5uL; CellTiter Glo (Promega).
5; Detector; 425V; Luminescence; Viewlux PerkinElmer.
NOTES (numbers refer to Sequence numbers above)
1. The cell-based screening methods employed in this study were like those previously published. Briefly, the corresponding myeloma cell lines were screened in 1,536-well plates with 500 cells, 5-uL per well for inhibition of cell viability (assessed by measuring ATP levels with CellTiterGlo).
2. NCATS MIPE 4.0 library of approved and investigational drugs were added using the Kalypsis pin tool. Wells treated with DMSO only for 100% viability and media only for 0% viability were used as controls.
3. The assay plates were covered and incubated for 48 hours in a 37C, 5% CO2 incubator with controlled humidity.
4. After 48 hours, CellTilter-GloTM luminescent substrate mix (Promega) reagent was added to the assay plate and plates we incubated for 5 min at room temperature.
5. Signal was measured as median relative luminescence units on a ViewLux (PerkinElmer) multiplate reader.
[1] Heske CM, Davis MI, Baumgart JT, Wilson K, Gormally MV, Chen L, Zhang X, Ceribelli M, Duveau DY, Guha R, Ferrer M, Arnaldez FI, Ji J, Tran HL, Zhang Y, Mendoza A, Helman LJ, Thomas CJ. Matrix Screen Identifies Synergistic Combination of PARP Inhibitors and Nicotinamide Phosphoribosyltransferase (NAMPT) Inhibitors in Ewing Sarcoma. Clin Cancer Res. 2017 Dec 1;23(23):7301-7311. doi: 10.1158/1078-0432.CCR-17-1121. Epub 2017 Sep 12. PMID: 28899971; PMCID: PMC6636827.
Potency is read from the fitted curve at half-maximal effect.

Row | SMILES | Potency
1 | COc1cc(C[C@@H](CO)[C@H](CO)Cc2ccc(O)c(OC)c2)ccc1O | 372 nM (active)
2 | COC1=C2C[C@@H](C)C[C@H](OC)[C@@H](O)[C@@H](C)C=C(C)[C@H](OC(N)=O)[C@@H](OC)C=CC=C(C)C(=O)NC(=CC1=O)C2=O | 132 nM (active)
3 | N#Cc1c(NC(=O)c2cccc3ccccc23)sc2c1CCCC2 | 296 nM (active)
4 | CO[C@@H]1[C@@H](O)[C@H](O)[C@@H](n2c3c(Cl)cccc3c3c4c(c5c6cccc(Cl)c6[nH]c5c32)C(=O)NC4=O)O[C@@H]1CO | 662 nM (active)
5 | C[C@]12CC[C@@H]3c4ccc(O)cc4CC[C@H]3[C@H]1CC[C@H]2O | 8330 nM (active)
6 | O=C(CN1C(=O)C2(CCCC2)NC[C@H]1c1cc(F)cc(F)c1)Nc1ccc2c(c1)C[C@@]1(C2)C(=O)Nc2ncccc21 | inactive
7 | COc1ccc([C@@H]2CNC(=O)C2)cc1OC1CCCC1 | 2350 nM (active)
8 | O=C(Nc1cc2cc[nH]c2cn1)c1ccccc1 | 18700 nM (active)
9 | C=C(C)[C@@H]1CC[C@]2(C(=O)O)CC[C@]3(C)[C@H](CC[C@@H]4[C@@]5(C)CC[C@H](O)C(C)(C)[C@@H]5CC[C@]43C)[C@@H]12 | 7430 nM (active)
10 | CC1(C)[C@H](O[C@H]2O[C@H](C(=O)O)[C@@H](O)[C@H](O)[C@H]2O[C@@H]2O[C@H](C(=O)O)[C@@H](O)[C@H](O)[C@H]2O)CC[C@@]2(C)[C@H]1CC[C@]1(C)[C@H]2C(=O)C=C2[C@H]3C[C@@](C)(C(=O)O)CC[C@]3(C)CC[C@]21C | inactive
11 | Cn1cc(-c2cnn3c(N)c(Br)c([C@H]4CCCNC4)nc23)cn1 | 662 nM (active)
12 | COc1cc(O)c2c(c1)C1OC1C[C@H](O)[C@H](O)C(=O)C=CC[C@H](C)OC2=O (stereo not given in full) | 1660 nM (active)
13 | CC(Oc1ccc(O)cc1)(P(=O)(O)O)P(=O)(O)O | inactive
14 | CCCNS(=O)(=O)Nc1ncnc(OCCOc2ncc(Br)cn2)c1-c1ccc(Br)cc1 | inactive
15 | C=CC(=O)N1CCc2ccc(-n3c(=O)ccc4cnc5ccc(-c6cnn(C)c6)cc5c43)cc21 | 2960 nM (active)
16 | C[C@@H](NCc1cc2ccccc2[nH]1)c1cccc2ccccc12 | inactive
17 | CN(C)c1ccc2cc(C(=O)N[C@@H](CCCN=C(N)CCl)C(=O)NCc3ccccc3)ccc2c1 | 4690 nM (active)
18 | C#CCC(Cc1cnc2nc(N)nc(N)c2n1)c1ccc(C(=O)N[C@@H](CCC(=O)O)C(=O)O)cc1 (stereo not given in full) | 118 nM (active)
19 | COc1ccc(C[C@@H](C)[C@@H](C)Cc2ccc(OC)c(OC)c2)cc1OC | 833 nM (active)
20 | Cc1ccc2nc(NCCN)c3ncc(C)n3c2c1 | 5260 nM (active)

Row | SMILES | Potency
21 | Cc1cc(Nc2ncc3c(n2)N(C)C(=O)N(c2cc(NC(=O)c4cccc(C(F)(F)F)c4)ccc2C)C3)n(C)n1 | 935 nM (active)
22 | O=C(O)C(=O)Nc1cccc(C2=NN=N[N]2)c1 | inactive
23 | CC(C=CC1=C(C)CCCC1(C)C)=CC=CC(C)=CC(=O)Nc1ccc(O)cc1 | 12100 nM (active)
24 | CCNC(=O)c1cc2c(-c3cc(OCCN4CCCC4)c(Cl)cc3Cl)nc(N)nc2s1 | 743 nM (active)
25 | O=C1NC(=O)C(=Cc2ccc3nccc(-c4ccncc4)c3c2)S1 | 132 nM (active)
26 | CCOC(=O)N1CCN([N+]([O-])=NOc2ccc([N+](=O)[O-])cc2C#N)CC1 | 743 nM (active)
27 | Cc1ccc(O)c(C(CCN(C(C)C)C(C)C)c2ccccc2)c1 (stereo not given) | inactive
28 | Nc1ccn(C[C@@H](CO)OCP(=O)(O)O)c(=O)n1 | inactive
29 | CC(C)NC[C@@H](C(=O)N1CCN(c2ncnc3c2[C@H](C)C[C@H]3O)CC1)c1ccc(Cl)cc1 | 833 nM (active)
30 | c1cc(N[C@@H]2CCNC2)nc(-c2cnc3ccc(-c4cn[nH]c4)cn23)c1 | 14800 nM (active)
31 | CN(C)c1ccc(C(=O)NCCCCCCC(=O)NO)cc1 | 148 nM (active)
32 | CC(C)(O)Cn1c(NC(=O)c2ccc(-c3cn[nH]c3)s2)nc2cc(CN3CCOCC3)ccc21 | 743 nM (active)
33 | CN[C@@H]1C[C@H]2O[C@@](C)([C@H]1OC)n1c3ccccc3c3c4c(c5c6ccccc6n2c5c31)C(=O)N[C@H]4O | 46.9 nM (active)
34 | COc1cc2c(Nc3ccc(Cl)c(Cl)c3F)ncnc2cc1OCC1C[C@@H]2CN(C)C[C@H]2C1 | 2640 nM (active)
35 | CCCCC(=O)O[C@]1(C(=O)CO)[C@@H](C)C[C@H]2[C@@H]3CCC4=CC(=O)C=C[C@]4(C)[C@@]3(F)[C@@H](O)C[C@@]21C | 14800 nM (active)
36 | C[C@H]1C[C@H]2[C@@H]3CCC4=CC(=O)C=C[C@]4(C)[C@@H]3C(=O)C[C@]2(C)[C@@]1(O)C(=O)CO | 6620 nM (active)
37 | C[C@@H]1C(=O)O[C@H]2CC34[C@H]5C[C@@H](C(C)(C)C)C36[C@H](OC(=O)[C@@H]6O)O[C@@]4(C(=O)O5)[C@]21O (stereo not given in full) | inactive
38 | CCC(C(=O)O)C1CCC(C)C(C(C)C(O)C(C)C(=O)C(CC)C2OC3(C=CC(O)[C@@]4(CC[C@](C)(C5CC[C@@](O)(CC)C(C)O5)O4)O3)C(C)CC2C)O1 (stereo not given in full) | 2090 nM (active)
39 | NS(=O)(=O)OC[C@@H]1C[C@@H](n2ccc3c(N[C@H]4CCc5ccccc54)ncnc32)C[C@H]1O | 1480 nM (active)
40 | C=C(C)[C@@H]1CC[C@]2(C)CC[C@]3(C)[C@H](CC[C@@H]4[C@@]5(C)CC[C@H](O)C(C)(C)[C@H]5CC[C@]43C)[C@@H]12 | inactive
